Among the test systems are EKVX NSCLC; SN12C renal; ACHN renal; CAKI-1 renal; CCRF-CEM leukemia; MOLT-4 leukemia; SR leukemia; RPMI-8226 leukemia; OVCAR-8 ovarian; OVCAR-5 ovarian; OVCAR-4 ovarian; SK-OV-3 ovarian; IGROV1 ovarian; OVCAR-3 ovarian; HS 578T breast; NCI/ADR-RES ovarian; T-47D breast; A498 renal; UO-31 renal; TK-10 renal.
Holding throughout (test): NCI-60 one-dose screen, 48 h (100 = growth as untreated, 0 = no growth, -100 = all killed)
What all share (conditions): 10 µM unless noted

SMILES strings stand for the structures. The panel holds about 83,000 compounds, 20% with a hit somewhere; the sample as a whole holds those more often.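 Cells were grown in 96-well plates and exposed to the test compound at a single concentration for 48 hours; results are reported as percent growth, with values below 10 considered active.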 A number with no mark means an inactive call. Calls of active or inactive are those of the source.

As for `COc1cc(OC)c(S(=O)(=O)NNC(=O)c2ccncc2)cc1C(=O)/C=C/c1ccc(C)cc1`, the growth is 85.7% with EKVX NSCLC; 95.8% in the test with SN12C renal; 98.1% in the test on ACHN renal; 72.4% in the test on CAKI-1 renal; 8.66% (active) with CCRF-CEM leukemia; 42.2% with MOLT-4 leukemia. The growth in the test on SR leukemia was 21.9%; in the test with RPMI-8226 leukemia, 20.3%; in the test on OVCAR-8 ovarian, 88.3%; with OVCAR-5 ovarian it was 110%; in the test with OVCAR-4 ovarian, 91.3%; in the test on SK-OV-3 ovarian, 101%. In addition, the growth in the test on IGROV1 ovarian is 72.7%; in the test with OVCAR-3 ovarian, 81%; with HS 578T breast, 80.5%; in the test with NCI/ADR-RES ovarian it was 107%; with T-47D breast it was 72.7%.
Consider `COc1cccc(COc2ccc(/C=C3/C(=O)Nc4cc(Cl)ccc43)cc2)c1`, for which the growth was 87.6% with EKVX NSCLC; 91.1% with SN12C renal; 96.9% in the test on ACHN renal; 90.6% with CAKI-1 renal; 93% in the test on A498 renal; 82.6% in the test with CCRF-CEM leukemia. Besides, the growth is 78% in the test with RPMI-8226 leukemia; 90.8% in the test with OVCAR-8 ovarian; 96.1% in the test with OVCAR-5 ovarian; 96.6% in the test with OVCAR-4 ovarian; 100% in the test on SK-OV-3 ovarian; 87.6% in the test with IGROV1 ovarian. For the same compound, the growth in the test with OVCAR-3 ovarian was 105%; with HS 578T breast, 91%; with NCI/ADR-RES ovarian, 90.3%; in the test on T-47D breast, 80.6%.
Regarding `CCN(CC)c1ccc(C=O)c(OCc2cn(CC(=O)Nc3ccc(Cl)cc3)nn2)c1`, the growth with EKVX NSCLC is 82.8%; in the test on SN12C renal, 63.5%; with ACHN renal, 24.3%; with CAKI-1 renal, 57.5%; with A498 renal, 89.2%; in the test with CCRF-CEM leukemia, 72.7%. Further, the growth with SR leukemia is 47%; in the test on RPMI-8226 leukemia, 57.9%; in the test on OVCAR-8 ovarian it was 75.3%; with OVCAR-5 ovarian it was 91%; in the test with OVCAR-4 ovarian, 70.4%; with SK-OV-3 ovarian, 86.8%. Moreover, the growth with IGROV1 ovarian is 74.7%; in the test on OVCAR-3 ovarian it was 83.5%; in the test on HS 578T breast, 87.8%; with NCI/ADR-RES ovarian, 84.2%; in the test with T-47D breast, 59.8%.
Turning to `O=C(CSc1nnc(-c2ccc3nc(-c4ccc(Cl)cc4)[nH]c3c2)o1)Nc1ccc(C(=O)/C=C/c2ccc(Cl)cc2)cc1`, the growth with EKVX NSCLC is 93.8%; in the test with UO-31 renal it was 75.3%; with TK-10 renal it was 129%; in the test with ACHN renal it was 98.1%; in the test with CAKI-1 renal, 83.6%; in the test on A498 renal it was 90.1%. The growth is 86.4% with CCRF-CEM leukemia; 77.8% with MOLT-4 leukemia; 49.7% with SR leukemia; 4.95% (active) in the test with RPMI-8226 leukemia; 97.1% in the test on OVCAR-8 ovarian; 108% in the test on OVCAR-5 ovarian. For the same compound, the growth is 101% in the test on OVCAR-4 ovarian; 110% in the test on SK-OV-3 ovarian; 85.5% in the test on IGROV1 ovarian; 121% in the test with OVCAR-3 ovarian; 89% in the test with HS 578T breast; 105% in the test with NCI/ADR-RES ovarian. In the test on T-47D breast, the growth is 87.1%.
On to `O=C1c2c(c3c4cccnc4[nH]c3c3ccc4ccccc4c23)C(=O)N1CCO`, for which the growth was 108% in the test on EKVX NSCLC; 84.4% with SN12C renal; 48.3% with ACHN renal; 42.6% with CAKI-1 renal; 57% in the test with A498 renal; 42.8% with CCRF-CEM leukemia. The growth was 31.7% with MOLT-4 leukemia; 9.85% (active) in the test on SR leukemia; 72.7% in the test with RPMI-8226 leukemia; 78% in the test on OVCAR-8 ovarian; 121% in the test on OVCAR-5 ovarian; 105% in the test with OVCAR-4 ovarian. The growth was 84.8% with SK-OV-3 ovarian; 67.7% with IGROV1 ovarian; 121% with HS 578T breast; 87.2% in the test with NCI/ADR-RES ovarian; 37.2% in the test with T-47D breast.
With `COC(=O)C(C)NS(=O)(=O)/N=C1\NC(=O)NC1=C(Cl)Cl` (centres undefined), the growth is 104% in the test with EKVX NSCLC; 98.7% in the test with SN12C renal; 140% in the test on TK-10 renal; 98.2% in the test with ACHN renal; 99% with CAKI-1 renal; 95.9% in the test on CCRF-CEM leukemia. The growth in the test on MOLT-4 leukemia is 100%; in the test with SR leukemia, 93.2%; with RPMI-8226 leukemia it was 104%; in the test on OVCAR-8 ovarian, 100%; in the test on OVCAR-5 ovarian, 98.8%; in the test on OVCAR-4 ovarian, 113%. The growth is 119% in the test on SK-OV-3 ovarian; 104% in the test with IGROV1 ovarian; 117% in the test on OVCAR-3 ovarian; 107% in the test on HS 578T breast; 105% with NCI/ADR-RES ovarian; 107% in the test with T-47D breast.
For `CCCC(=O)NC(c1cccc(N(C)C)c1)c1cc(C)c2cccnc2c1O` (centres undefined), the growth in the test with EKVX NSCLC is 73.8%; in the test on SN12C renal it was 78.2%; with ACHN renal, 38.2%; in the test with CAKI-1 renal it was 48.3%; in the test on CCRF-CEM leukemia, 24.1%; in the test on MOLT-4 leukemia, 22.9%. For the same compound, the growth with SR leukemia is 21.7%; with RPMI-8226 leukemia it was 63.8%; with OVCAR-8 ovarian it was 44%; in the test on OVCAR-5 ovarian, 87.4%; with OVCAR-4 ovarian, 53.1%; in the test on SK-OV-3 ovarian, 56.5%. Moreover, the growth is 40% in the test on IGROV1 ovarian; 8.33% (active) in the test on OVCAR-3 ovarian; 71.4% in the test with HS 578T breast; 22.6% in the test with NCI/ADR-RES ovarian; 56.6% in the test on T-47D breast.
Turning to `O=C(NNc1nc2cc(F)ccc2n2c(CN3CC4(COC4)C3)ccc12)c1cnccn1`, the growth in the test with EKVX NSCLC is 17.6%; in the test with UO-31 renal, 13.7%; in the test with TK-10 renal it was 38.9%; in the test on ACHN renal, 13.7%; in the test with CAKI-1 renal, 19.3%; in the test on A498 renal it was -6.2% (active). Moreover, the growth was 4.02% (active) with CCRF-CEM leukemia; 6.4% (active) with MOLT-4 leukemia; 0.659% (active) with SR leukemia; 22% in the test on RPMI-8226 leukemia; 8.35% (active) with OVCAR-8 ovarian; 38.1% with OVCAR-5 ovarian. Moreover, the growth is 33.3% with OVCAR-4 ovarian; 15.2% in the test on SK-OV-3 ovarian; 18.6% in the test with IGROV1 ovarian; 16.1% in the test with OVCAR-3 ovarian; 65.3% in the test with HS 578T breast; 22% with NCI/ADR-RES ovarian. Besides, the growth in the test on T-47D breast is 26.2%.
For the compound `N=C1CC(=O)NN1C(=O)CSc1nc2sc3c(c2c(=O)n1-c1ccc(Cl)cc1)CCCC3`, the growth in the test with EKVX NSCLC is 97.8%; with SN12C renal, 93.5%; with TK-10 renal, 150%; with ACHN renal it was 94%; with CAKI-1 renal it was 87.4%; in the test with A498 renal it was 91.3%. Besides, the growth with CCRF-CEM leukemia was 103%; in the test with MOLT-4 leukemia, 103%; with SR leukemia, 94%; in the test with RPMI-8226 leukemia, 102%; with OVCAR-8 ovarian, 100%; in the test with OVCAR-5 ovarian it was 104%. Besides, the growth is 103% in the test with OVCAR-4 ovarian; 98.2% in the test with SK-OV-3 ovarian; 94.5% with IGROV1 ovarian; 122% in the test on OVCAR-3 ovarian; 94.5% in the test on HS 578T breast; 115% in the test on NCI/ADR-RES ovarian. Besides, the growth with T-47D breast is 83.8%.

Source of the values: PubChem BioAssay (NCI).
